{
  "source": "PubChem BioAssay AID1209",
  "about": "(Sanford-Burnham Center for Chemical Genomics, 2008)",
  "note": "Where “and” joins values, the source holds several entries; their conditions need not be identical. Identical values can stand only once. Among all 190,000 compounds or so, about 810 (0.43%) were called active. The entries come from a sample that favours actives as a whole. Unmarked numbers belong to inactive results. No stated cut-off is given here; in the data, active means inhibition above about 50%; inactive means the rest.",
  "data": [
    {"biological_target": "Mannose-6-phosphate isomerase (Homo sapiens) (UniProt P34949)", "sequence (P34949 whole entry, looked up)": "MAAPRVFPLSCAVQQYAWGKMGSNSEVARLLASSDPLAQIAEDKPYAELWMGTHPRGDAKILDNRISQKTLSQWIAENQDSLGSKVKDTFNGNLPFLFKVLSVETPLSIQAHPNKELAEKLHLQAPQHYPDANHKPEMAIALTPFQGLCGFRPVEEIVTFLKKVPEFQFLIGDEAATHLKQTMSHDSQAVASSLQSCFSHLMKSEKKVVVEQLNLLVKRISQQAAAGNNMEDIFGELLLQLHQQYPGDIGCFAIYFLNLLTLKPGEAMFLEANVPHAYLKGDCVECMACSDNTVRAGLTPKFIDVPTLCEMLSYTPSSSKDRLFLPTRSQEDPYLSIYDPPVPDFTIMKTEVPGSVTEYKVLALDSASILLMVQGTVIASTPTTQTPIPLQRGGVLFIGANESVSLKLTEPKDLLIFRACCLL", "assay": "inhibitors of human PMI, primary screen, biochemical, fluorescence intensity, coupled assay (AID 1209);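 further: plate controls were DMSO vehicle for no effect and wells lacking substrate for full effect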", "settings": "purified PMI enzyme, at 20 µM, active compounds read high", "values": [
      {"compound": "CC(C)(C)c1ccc(S(=O)(=O)O/N=C2/CCCCC2c2ccc([N+](=O)[O-])cc2[N+](=O)[O-])cc1", "note": "(stereo unspecified)", "inhibition": "7.7%"},
      {"compound": "CC[n+]1ccc(C[n+]2ccccc2)c2ccccc21", "inhibition": "96.8% (active)"},
      {"compound": "CCOc1cc(C(=O)Nc2cccc(C(C)=O)c2)ccc1OCC(=O)N1CCCCC1", "inhibition": "8.7%"},
      {"compound": "COc1ccc(/C=C2\\CC/C(=C\\c3ccc(OC)c(OC)c3)C2=O)cc1OC", "inhibition": "25.9%"},
      {"compound": "CC(=O)N1CCc2c(sc(NC(=O)c3ccc4c(c3)OCCO4)c2C#N)C1", "inhibition": "18.2%"},
      {"compound": "COc1ccccc1N1CCN(Cc2cc(Br)c(O)c3ncccc23)CC1", "inhibition": "25.4%"},
      {"compound": "Cc1ccc2c(c1)/C(=N/N1C(=O)c3ccccc3C1=O)C(=O)N2", "inhibition": "-2.2%"},
      {"compound": "Cc1ccc(C(C(=O)NC2CCCCC2)N2CCC3(CC2)OCCO3)cc1", "note": "(stereo unspecified)", "inhibition": "1.6%"},
      {"compound": "CCOC(=O)c1ccc(N=C2NC(=O)CS2)cc1", "inhibition": "10.2%"},
      {"compound": "Cn1ccnc1SCC(=O)c1c[nH]c2ccccc12", "inhibition": "4.5%"},
      {"compound": "CCN(CC)c1ccc(NC(=O)c2ccc(=O)[nH]c2)cc1S(=O)(=O)Nc1ccccc1OC", "inhibition": "61.7% (active)"},
      {"compound": "Cc1cc(F)ccc1S(=O)(=O)N1CCCOC1CNC(=O)C(=O)NCc1ccco1", "note": "(stereo unspecified)", "inhibition": "-3.1%"},
      {"compound": "CCC(CC)c1nc(C#N)c(NCc2ccccc2)o1", "inhibition": "5.4%"},
      {"compound": "Fc1ccc(NC(=S)Nc2ccc3nccnc3c2)cc1", "inhibition": "56.3% (active)"},
      {"compound": "CCN1C(=O)/C(=C2\\SC(=S)N(c3c(C)n(C)n(-c4ccccc4)c3=O)C2=O)c2ccccc21", "inhibition": "14.5%"},
      {"compound": "CCN(CC)c1ccc(NC(=O)/C=C/c2cc(Br)ccc2OC)cc1", "inhibition": "6.9%"},
      {"compound": "CCN(CC)c1ccc(NC(=O)c2cccc(C)c2)cc1S(=O)(=O)Nc1ccccc1OC", "inhibition": "53.3% (active)"},
      {"compound": "Cc1ccccc1OCC(=O)N(Cc1ccc(N(C)C)cc1)C1CCS(=O)(=O)C1", "note": "(stereo unspecified)", "inhibition": "3.1%"},
      {"compound": "COC(=O)c1cc(=O)nc2sc(-c3ccccc3)nn12", "inhibition": "-2.3%"},
      {"compound": "COc1ccc(NC(=O)C(C)Oc2ccc(/C(C)=N\\O)cc2)cc1", "note": "(stereo unspecified)", "inhibition": "-0.3%"},
      {"compound": "COC(=O)C1=C(C(=O)OC)SC(=C2C(=S)C(C)(C)N(C(=O)C(C)C)c3ccccc32)S1", "inhibition": "68% (active)"},
      {"compound": "Cc1ccc(OCC(O)Cn2c(=N)n(CCN3CCOCC3)c3ccccc32)cc1", "note": "(stereo unspecified)", "inhibition": "-3.6%"},
      {"compound": "CC(C)Oc1ccc2c(=O)c(-c3ccccc3)coc2c1", "inhibition": "0.6% and 7.3%"},
      {"compound": "COc1ccc(C(=O)CCN2CCN(c3ccccc3F)CC2)cc1", "inhibition": "16.8%"},
      {"compound": "COc1ccccc1/C=N/NC(=O)COCC(=O)N/N=C/c1ccccc1OC", "inhibition": "12.7%"},
      {"compound": "CCn1c(COc2c(C)cccc2C)nnc1SCC(=O)N1CCN(c2ccccc2)CC1", "inhibition": "8.2%"},
      {"compound": "COc1ccc(NC(=O)COC(=O)C(CC(C)C)N2C(=O)C3CC=CCC3C2=O)cc1Cl", "note": "(stereo unspecified)", "inhibition": "16.5%"},
      {"compound": "COc1cc(OC)c(C2CC(=O)N3CN(C)CSC3=C2C#N)cc1OC", "note": "(stereo unspecified)", "inhibition": "59.9% (active)"},
      {"compound": "S=c1[nH]ncn1/N=C/c1ccccn1", "inhibition": "5.3%"},
      {"compound": "COc1cc(C2C3=C(CC(C)(C)CC3=O)OC3=C2C(=O)CC(C)(C)C3)cc([N+](=O)[O-])c1O", "inhibition": "0.1%"},
      {"compound": "NC(=S)Nc1cccc2cnccc12", "inhibition": "16.4%"},
      {"compound": "Cc1cc2n(n1)SC(Nc1cc(Cl)ccc1Cl)N2", "note": "(stereo unspecified)", "inhibition": "19.6%"},
      {"compound": "COc1ccc(/C=N/Nc2nc(N3CCCC3)nc(N3CCCC3)n2)cc1O", "inhibition": "-10.3%"},
      {"compound": "CCOc1cc(C2CC(=O)N3CN(C4CCCCC4)CSC3=C2C#N)ccc1O", "note": "(stereo unspecified)", "inhibition": "54.5% (active)"},
      {"compound": "COc1cc(C(=O)ON=C2C=C(C)C(=O)C(C)=C2)cc(OC)c1OC", "inhibition": "31.7%"},
      {"compound": "O=C(NCC(=O)N(Cc1cccs1)C(C(=O)NC1CCCCC1)c1ccco1)c1ccco1", "note": "(stereo unspecified)", "inhibition": "11%"},
      {"compound": "CC(C)N(C(=O)Nc1ccc2nccnc2c1)C(C)C", "inhibition": "65.4% (active)"},
      {"compound": "Cc1ccc(/C=N/n2c(C)nnc2C)cc1", "inhibition": "3.6%"},
      {"compound": "CC(=O)N1C(=O)c2cccc3cccc(c23)C(=O)N1C(C)=O", "inhibition": "9.5%"},
      {"compound": "CCOC(=O)C1CC(c2ccccc2)=NNC1=O", "note": "(stereo unspecified)", "inhibition": "-6.5%"},
      {"compound": "O=C(NN=C1CCCC1)c1sc2ccccc2c1Cl", "inhibition": "-19.6%"},
      {"compound": "CNC(=S)Nc1ccc2nc(C)c(C)nc2c1", "inhibition": "2.5%"},
      {"compound": "CC(C)CC(c1nnnn1Cc1ccc2c(c1)OCO2)N1CCC(C(N)=O)CC1", "note": "(stereo unspecified)", "inhibition": "7.2%"},
      {"compound": "COc1ccccc1NC(C)C(=O)Nc1ccc(C(C)=O)cc1", "note": "(stereo unspecified)", "inhibition": "19.5%"},
      {"compound": "O=c1cc(-c2ccccc2Cl)oc2cccc(O)c12", "inhibition": "-9.9%"},
      {"compound": "Cc1ccc(OCc2nnc(NC(=O)c3ccco3)s2)cc1", "inhibition": "-5.1%"},
      {"compound": "Cc1cc(O)cc(O[C@H]2OC(CO)[C@H](O)[C@@H](O)[C@H]2O)c1", "note": "(stereo partly specified)", "inhibition": "1.9%"},
      {"compound": "Cc1c(Nc2nc(-c3ccc(Cl)cc3)cs2)c(=O)n(-c2ccccc2)n1C", "inhibition": "20.6%"},
      {"compound": "CC(=O)Nc1cccc(C(=O)O)n1", "inhibition": "6.7%"},
      {"compound": "CC1(C)CC2(CC(c3ccccc3)Oc3cc(O)ccc32)NC(=O)N1", "note": "(stereo unspecified)", "inhibition": "2.6%"},
      {"compound": "CC1CCCCN1Cc1c(O)ccc2c(=O)c(-c3nc4ccccc4s3)c(N)oc12", "note": "(stereo unspecified)", "inhibition": "58% (active)"},
      {"compound": "CCOC(=O)c1sc(N(C)C(C)=O)nc1C", "inhibition": "-2.3%"},
      {"compound": "COc1ccc(CC(=O)N2CCN(C(=O)Cc3ccc(OC)cc3)CC2)cc1", "inhibition": "7.3%"},
      {"compound": "COc1ccc(C(=O)C2CCCN(C(=O)COc3ccc(C(C)=O)cc3)C2)cc1F", "note": "(stereo unspecified)", "inhibition": "57.4% (active)"},
      {"compound": "Cc1oc2c(O)c(O)ccc2c(=O)c1-c1cnn(-c2ccccc2)c1", "inhibition": "79.5% (active)"},
      {"compound": "Cc1cccc(-n2ccnc2SCC(=O)N2CCCc3ccccc32)c1C", "inhibition": "5.4%"},
      {"compound": "Cc1cc(C)nc(SCc2nnc(SCC(=O)Nc3cc(C(F)(F)F)ccc3Cl)o2)n1", "inhibition": "3%"},
      {"compound": "COCc1cc(CN2CCN(C)CC2)c(O)c2ncccc12", "inhibition": "36.7%"},
      {"compound": "CCOC(=O)Nc1ccc(OCc2nnc3c4ccccc4c(C)nn23)cc1", "inhibition": "3.7%"},
      {"compound": "Cc1ccc2[nH]c(=O)c(CN(CC3CCCO3)C(=S)NCc3ccco3)cc2c1", "note": "(stereo unspecified)", "inhibition": "17.8%"},
      {"compound": "CCOC(=O)c1cc(-c2ccccc2)sc1NC(=O)c1ccc(OC)cc1", "inhibition": "68.2% (active)"},
      {"compound": "Cc1ccc(-n2nc3ccc(N)cc3n2)cc1", "inhibition": "38.7%"},
      {"compound": "Cc1ccc(N=c2sc(C)c(C)n2C)cc1", "inhibition": "-13%"},
      {"compound": "CCC1(C)SC(N)=NN1C(C)=O", "note": "(stereo unspecified)", "inhibition": "7.1%"},
      {"compound": "CCOC(=O)c1sc(NC(=O)c2cc(-c3ccc(C)cc3)nc3ccccc23)c(C#N)c1C", "inhibition": "67.7% (active)"},
      {"compound": "Cc1ccc(O)c(C(=O)c2cnc3c(c2)CN(C)C(=O)N3)c1", "inhibition": "3.7%"},
      {"compound": "COc1ccc(NC(=S)N(Cc2cccc(Br)c2)CC2CCC(C(=O)O)CC2)cc1", "note": "(stereo unspecified)", "inhibition": "-6.9%"},
      {"compound": "CCOC(=O)C1CCN(C(=O)CC(C)c2ccccc2)CC1", "note": "(stereo unspecified)", "inhibition": "-0.6%"},
      {"compound": "CCCCn1c(=S)[nH]c2ccc(N3CCOCC3)cc2c1=O", "inhibition": "-8.1%"},
      {"compound": "COc1ccc(C(=O)COC(=O)CCN=C2NS(=O)(=O)c3ccccc32)cc1OC", "inhibition": "-5.9%"},
      {"compound": "CC(=O)N1C(C)(C)CC(=NOS(=O)(=O)c2ccccc2)CC1(C)C", "inhibition": "-17.4%"},
      {"compound": "COc1cccc(C(=O)NC(C)C(c2cccs2)N2CCN(C)CC2)c1", "note": "(stereo unspecified)", "inhibition": "4.2%"},
      {"compound": "COc1cccc(NC(=O)C2CC(=O)N=C(N)S2)c1", "note": "(stereo unspecified)", "inhibition": "15.2%"},
      {"compound": "Cc1ccc(C)c(NC(=S)Nc2cccnc2)c1", "inhibition": "-7%"},
      {"compound": "O=C(O)CCCC(=O)Nc1ccc(OCc2nc3ccccc3s2)cc1", "inhibition": "58.3% (active)"},
      {"compound": "O=c1c(O[C@@H]2O[C@H](CO)[C@H](O)[C@H](O)[C@H]2O)c(-c2ccc(O)c(O)c2)oc2cc(O)cc(O)c12", "inhibition": "61.3% (active)"},
      {"compound": "CCCNC(=S)Nc1ccc2nc(-c3ccccn3)c(-c3ccccn3)nc2c1", "inhibition": "26.5%"},
      {"compound": "N#Cc1c(N2CCCC2)nc(N)c2c(N)nc(N3CCCC3)cc12", "inhibition": "6.9%"},
      {"compound": "O=c1[nH]c(=S)[nH]c2sccc12", "inhibition": "-13.4%"},
      {"compound": "Oc1ccc(/C=N/NC(=S)NCCN2CCOCC2)c(O)c1", "inhibition": "-8.8%"},
      {"compound": "CCOC(=O)c1c2ccc(OCC(=O)N/N=C/c3ccccc3C(F)(F)F)cc2n2ccccc12", "inhibition": "59.8% (active)"},
      {"compound": "O=C(Cc1cnn(-c2ccccc2)c1)c1ccc(O)c(O)c1O", "inhibition": "70.8% (active)"},
      {"compound": "COC(=O)C1=C(NC(=O)c2ccc(C)c(C)c2)CCS1", "inhibition": "3.8%"},
      {"compound": "Cc1cccc(S(=O)(=O)Nc2cccc3c2C(=O)c2ccccc2-3)c1", "inhibition": "10.6%"},
      {"compound": "O=C1NC(=S)S/C1=C\\c1ccc(SCc2ccco2)o1", "inhibition": "10.3%"},
      {"compound": "CN1CCc2cccc3c2[C@@H]1Cc1ccc(O)c(O)c1-3", "inhibition": "64.3% (active)"},
      {"compound": "O=C(Nc1ccc(F)cc1)Nc1ccc(N2CCOCC2)c2nonc12", "inhibition": "15.4%"},
      {"compound": "COCCNC(=S)Nc1cc(S(=O)(=O)N2CCOCC2)ccc1N1CCCCC1", "inhibition": "63.1% (active)"},
      {"compound": "CCCOc1ccc(C(=O)CCN2CCN(C(=O)OCC)CC2)cc1", "inhibition": "-7.1%"},
      {"compound": "CC(C)C(=O)NCCc1nc2ccccc2n1CCOc1ccccc1", "inhibition": "-1.6%"},
      {"compound": "c1ccc2c(-c3nn[nH]n3)cccc2c1", "inhibition": "-8.6%"},
      {"compound": "O=[n+]1c2c(n([O-])c3cc(F)ccc31)CCCC2", "inhibition": "5.7%"},
      {"compound": "CCN(CC)c1ccc(C2C(C(=O)OCCOC(C)C)=C(C)NC3=C2C(=O)CCC3)cc1", "note": "(stereo unspecified)", "inhibition": "6.2%"},
      {"compound": "C/C(=N/NC(=O)c1cc(O)c(O)c(O)c1)c1ccc([N+](=O)[O-])cc1", "inhibition": "64.5% (active)"},
      {"compound": "O=C1/C(=C/c2cccc([N+](=O)[O-])c2)CCc2ccccc21", "inhibition": "14.1%"},
      {"compound": "Cc1cc(-c2ccc(N3C(=O)CCC3=O)c(C)c2)ccc1N1C(=O)CCC1=O", "inhibition": "1.5%"},
      {"compound": "Oc1c(CN2CCc3ccccc3C2)cc(Cl)c2cccnc12", "inhibition": "40%"},
      {"compound": "Cc1nccn1CC(=O)N/N=C/c1cccc(O)c1", "inhibition": "7.9%"},
      {"compound": "CN1C(=O)/C(=C2\\SC(=S)N(C(CCC(=O)O)C(=O)O)C2=O)c2ccccc21", "note": "(stereo unspecified)", "inhibition": "22.8%"},
      {"compound": "c1ccc(OCc2nnc3n2N=C(c2ccccc2)CS3)cc1", "inhibition": "47.7%"},
      {"compound": "CCOC(=O)C1=C(C)NC(=O)CC1c1cc2c(cc1[N+](=O)[O-])OCO2", "note": "(stereo unspecified)", "inhibition": "53.2% (active)"}
    ]}
  ]
}
